In all, about 39,000 compounds went through this assay and about 3,300 (8.5%) were called active. For the sample, actives were picked, then their nearest neighbours and some compounds at random.

Results on 76 compounds are retold here after the antibiotic and cytotoxicity screens of Wong et al. (2023).

The experiment relates to HepG2. The experiment in a line: cytotoxicity call (relative viability < 0.9). To be noted: 10 µM.
On to `CC(C)CC#Cc1ccc2c(c1)O[C@@H](CN(C)C(=O)c1ccncc1)[C@H](C)CN([C@@H](C)CO)S2(=O)=O`, for which the cytotoxicity call is “inactive”.
Consider `C[C@H](CO)N1C[C@H](C)[C@@H](CN(C)C(=O)Nc2ccc3c(c2)OCO3)OCCCC[C@H](C)Oc2ccc(NS(=O)(=O)c3ccc(F)cc3)cc2C1=O`, for which the cytotoxicity call was “inactive”.
For `C[C@H](CO)N1C[C@H](C)[C@@H](CN(C)S(=O)(=O)c2cccs2)Oc2ccc(NS(=O)(=O)c3cn(C)cn3)cc2CC1=O`, the cytotoxicity call is “inactive”.
With `C[C@@H]1CN([C@H](C)CO)C(=O)c2cccc(NC(=O)C3CCCCC3)c2O[C@H]1CN(C)C(=O)Nc1ccc(C(F)(F)F)cc1` the entry was “inactive”.
With `Cc1c(CN2CCC(Nc3ncnc4sc(CC(F)(F)F)cc34)CC2)ccc2c1cc(C#N)n2Cc1cn[nH]c1` the entry was “active”; with `Cc1cccc(S(=O)(=O)N2C[C@@H](O)COC[C@@H]3O[C@H](CC(=O)NCc4ccncn4)CC[C@H]32)c1`, “inactive”.
With `C[C@@H]1CN([C@@H](C)CO)C(=O)c2cc(NC(=O)Nc3ccccc3)ccc2O[C@H]1CN(C)S(=O)(=O)c1cn(C)cn1` the entry was “inactive”.
Take `COc1ccc(CN(C)C[C@H]2Oc3ccc(NC(=O)CCCCCC(=O)Nc4ccccc4N)cc3CC(=O)N([C@@H](C)CO)C[C@@H]2C)cc1`: the cytotoxicity call is “inactive”.
The entry for `Cc1noc(C)c1NC(=O)Nc1ccc2c(c1)C(=O)N([C@H](C)CO)C[C@@H](C)[C@H](CN(C)Cc1ccccc1)OCCCC[C@H](C)O2` is “inactive”.
Regarding `C[C@H]1CN([C@@H](C)CO)C(=O)c2c(c3ccccc3n2C)-c2ccccc2CO[C@@H]1CN(C)Cc1ccc2c(c1)OCCN2C`, the cytotoxicity call was “active”.
The entry for `Cc1noc(C)c1NC(=O)N[C@H]1C=C[C@H](CC(=O)N2CCN(C)CC2)O[C@H]1CO` is “inactive”; for `Cc1ccc(/C=N/Nc2cnnc(=O)[nH]2)o1` it is “inactive”.
For `C[C@H](CO)N1C[C@H](C)[C@@H](CN(C)Cc2ccc(C(=O)Nc3ccccc3N)cc2)Oc2c(NS(=O)(=O)c3ccc(Cl)cc3)cccc2C1=O`, the cytotoxicity call is “inactive”.
Turning to `C[C@H]1CN([C@@H](C)CO)C(=O)c2cccc(NC(=O)Nc3ccc(C(F)(F)F)cc3)c2O[C@@H]1CN(C)Cc1ccc(Oc2ccccc2)cc1`, the cytotoxicity call was “inactive”.
With `Cc1noc(C)c1S(=O)(=O)Nc1ccc2c(c1)C(=O)N([C@H](C)CO)C[C@H](C)[C@@H](CN(C)CC1CCCCC1)OCCCC[C@H](C)O2` the entry was “inactive”; with `Nc1ccccc1C(=O)N[C@H]1CCCCNC1=O`, “inactive”; with `C[C@@H]1CCCCO[C@@H](CN(C)C(=O)Nc2ccccc2)[C@@H](C)CN([C@H](C)CO)C(=O)c2cc(NS(=O)(=O)c3cccs3)ccc2O1`, “inactive”.
The entry for `COc1ccc(NC(=O)[C@H]2[C@@H](c3ccc(C)cc3)CC(=O)N2C(=O)OCc2ccccc2)c2ncccc12` is “active”.
With `Cc1ccc2nc(-c3ccc(NC(=O)C4CCC4)cc3)sc2c1` the entry was “inactive”; with `COc1ccc(CN(C)C[C@@H]2OCCCC[C@@H](C)Oc3ccc(NS(=O)(=O)c4ccc(OC)cc4)cc3C(=O)N([C@H](C)CO)C[C@@H]2C)cc1`, “inactive”.
Take `C[C@H](CO)N1C[C@H](C)[C@H](CN(C)Cc2ccncc2)Oc2ccc(NC(=O)CCCN(C)C)cc2C1=O`: the cytotoxicity call is “inactive”.
With `NC(CO)C(=O)O` (stereo unspecified) the entry was “active”.
As for `C[C@@H]1CN([C@@H](C)CO)C(=O)c2cc(NC(=O)NC3CCCCC3)ccc2O[C@@H](C)CCCCO[C@@H]1CN(C)CC1CCCCC1`, the cytotoxicity call was “inactive”.
With `C[C@H]1CN([C@@H](C)CO)C(=O)c2cc(NC(=O)CCCCCC(=O)Nc3ccccc3N)ccc2O[C@H]1CN(C)Cc1ccc(-c2ccccc2)cc1` the entry was “inactive”; with `C[C@@H]1CN([C@@H](C)CO)C(=O)c2c(c3ccccc3n2C)-c2ccccc2CO[C@H]1CN(C)C(=O)CCC(F)(F)F`, “inactive”.
With `Cc1ccccc1S(=O)(=O)N(C)C[C@@H]1Oc2ccc(NC(=O)Nc3ccc(Cl)c(Cl)c3)cc2CC(=O)N([C@@H](C)CO)C[C@@H]1C` the entry was “active”; with `CC(C)CC#Cc1ccc2c(c1)O[C@@H](CN(C)C(=O)c1ccncc1)[C@H](C)CN([C@H](C)CO)S2(=O)=O`, “inactive”.
The entry for `COc1c(C)c2c(c(O)c1CC=C(C)CCC(=O)OCCN1CCOCC1)C(=O)OC2` is “inactive”; for `CCN(CC)CCCCNc1ncc2cc(-c3cc(OC)cc(OC)c3)c(NC(=O)NC(C)(C)C)nc2n1` it is “active”.
For `CO[C@H]1C[C@@H](C[C@@H](C)[C@H]2CC(=O)[C@@H](C)/C=C(\C)[C@@H](O)[C@@H](OC)C(=O)[C@@H](C)C[C@@H](C)/C=C/C=C/C=C(\C)[C@H](OC)C[C@H]3CC[C@@H](C)[C@@](O)(O3)C(=O)C(=O)N3CCCC[C@@H]3C(=O)O2)CC[C@@H]1OC(=O)C(C)(CO)CO`, the cytotoxicity call was “inactive”.
`O=C(CN1CCOCC1)N/N=C/c1ccc([N+](=O)[O-])o1`: the cytotoxicity call is “inactive”.
Consider `C[C@@H]1CN([C@@H](C)CO)C(=O)c2cc(NS(=O)(=O)c3ccccc3)ccc2O[C@@H](C)CCCCO[C@@H]1CN(C)Cc1ccccc1`, for which the cytotoxicity call is “inactive”.
For `C[C@@H]1CN([C@H](C)CO)C(=O)c2cc(C#Cc3ccccc3)cnc2O[C@H]1CN(C)C(=O)CCN1CCCCC1`, the cytotoxicity call is “inactive”.
Consider `COCC(=O)N(C)C[C@@H]1Oc2cc(C#Cc3ccccc3)ccc2S(=O)(=O)N([C@H](C)CO)C[C@@H]1C`, for which the cytotoxicity call is “inactive”.
The entry for `C=C(C)C1CCC2(C)CCC3(C)C(CCC4C5(C)CCC(O)C(C)(C)C5CCC43C)C12` (stereo unspecified) is “inactive”.
As for `CN(C)CC(=O)N1CC(=O)N2[C@@H](CO)[C@H](c3ccc(C#Cc4cccnc4)cc3)[C@@H]2C1`, the cytotoxicity call was “inactive”.
With `C[C@H]1CCCCO[C@H](CN(C)S(=O)(=O)c2ccccc2)[C@@H](C)CN([C@@H](C)CO)C(=O)c2cc(NC(=O)Nc3ccccc3)ccc2O1` the entry was “inactive”; with `Cc1ccc(S[C@]2(C(=O)NCC(C)C)CC(=O)N(Cc3ccccc3)[C@@H]2c2ccc(CO)cc2)cc1`, “inactive”.
`C[C@@H]1CCCCO[C@H](CN(C)Cc2ccc(Cl)c(Cl)c2)[C@@H](C)CN([C@@H](C)CO)C(=O)c2cc(NC(=O)Cc3ccccc3)ccc2O1`: the cytotoxicity call is “inactive”.
The entry for `C[C@@H]1CN([C@@H](C)CO)S(=O)(=O)c2ccc(-c3cccnc3)cc2O[C@@H]1CN(C)C(=O)c1ccc2c(c1)OCO2` is “inactive”; for `C[C@@H]1CN([C@@H](C)CO)C(=O)c2cc(NC(=O)Nc3cccc4ccccc34)ccc2O[C@H]1CN(C)S(=O)(=O)c1ccc(Cl)cc1` it is “inactive”; for `COCC(=O)N1[C@@H]2c3ccc(C4=CCCC4)c(=O)n3C[C@@H]2[C@@H](CO)[C@@H]1C(=O)N1CCN(C)CC1` it is “inactive”.
The entry for `C[C@H]1CN([C@@H](C)CO)C(=O)Cc2cc(NC(=O)CCN3CCOCC3)ccc2O[C@@H]1CN(C)S(=O)(=O)c1ccc(Cl)cc1` is “inactive”; for `C[C@H](CO)N1C[C@H](C)[C@H](CN(C)Cc2ccc(C(=O)Nc3ccccc3N)cc2)Oc2ccc(NC(=O)Cc3cn(C)c4ccccc34)cc2CC1=O` it is “active”; for `COc1ccc(NC(=O)Nc2ccc3c(c2)C(=O)N([C@H](C)CO)C[C@@H](C)[C@@H](CN(C)CC2CCCCC2)OCCCC[C@H](C)O3)cc1` it is “active”.
With `C[C@H]1CCCCO[C@H](CN(C)S(=O)(=O)c2ccccc2)[C@@H](C)CN([C@@H](C)CO)C(=O)c2cc(NC(=O)Nc3ccc(C(F)(F)F)cc3)ccc2O1` the entry was “active”; with `COc1ccc(S(=O)(=O)Nc2cccc3c2O[C@H](CN(C)S(=O)(=O)c2ccccc2)[C@@H](C)CN([C@H](C)CO)C3=O)cc1`, “inactive”.
Regarding `C[C@@H]1CN([C@@H](C)CO)C(=O)Cc2cc(NS(=O)(=O)c3cn(C)cn3)ccc2O[C@@H]1CN(C)S(=O)(=O)c1cccs1`, the cytotoxicity call is “inactive”.
The entry for `COc1ccc(NC(=O)Cn2c(=O)c3c(OC)ccnc3n(C)c2=O)c(OC)c1` is “inactive”; for `C[C@H](CO)N1C[C@H](C)[C@@H](CN(C)S(=O)(=O)c2ccccc2)OCCCC[C@H](C)Oc2ccc(NS(=O)(=O)c3ccc(Cl)cc3)cc2C1=O` it is “inactive”; for `COc1ccc(NC(=O)N(C)C[C@H]2OCCCC[C@H](C)Oc3ccc(NC(=O)c4ccccc4)cc3C(=O)N([C@H](C)CO)C[C@@H]2C)cc1` it is “inactive”.
With `CCc1ccc(Nc2c3c(nc4ccccc24)CCCC3)cc1` the entry was “active”; with `C[C@@H]1CCCCO[C@H](CN(C)Cc2ccccc2)[C@H](C)CN([C@@H](C)CO)C(=O)c2cc(NC(=O)Nc3cccc4ccccc34)ccc2O1`, “active”; with `COc1ccc(CN(C)C[C@H]2OCCCC[C@@H](C)Oc3ccc(NC(=O)Nc4ccc5c(c4)OCO5)cc3C(=O)N([C@@H](C)CO)C[C@H]2C)cc1`, “inactive”.
With `CN(C)CCCNC(=O)C[C@@H]1CC[C@H]2[C@@H](COc3ccc(NC(=O)c4ccc5c(c4)OCO5)cc3C(=O)N2C)O1` the entry was “inactive”; with `C[C@H]1CN([C@@H](C)CO)C(=O)c2cc(NC(=O)NC3CCCCC3)ccc2O[C@@H]1CN(C)Cc1ccc(C(F)(F)F)cc1`, “inactive”.
Turning to `COc1ccc(NC(=O)Nc2ccc3c(c2)C(=O)N([C@@H](C)CO)C[C@@H](C)[C@H](CN(C)CC2CCCCC2)OCCCC[C@H](C)O3)cc1`, the cytotoxicity call is “inactive”.
For the compound `O=C(NCCN1CCOCC1)[C@]1(CCS(=O)(=O)c2ccccc2)N=C(c2ccc(OCCCO)cc2)O[C@@H]1c1ccccc1`, the cytotoxicity call was “inactive”.
With `C[C@H](CO)N1C[C@H](C)[C@H](CN(C)CC2CCCCC2)Oc2c(NC(=O)CCCCCC(=O)Nc3ccccc3N)cccc2C1=O` the entry was “inactive”; with `C[C@@H]1CCCCO[C@H](CN(C)C(=O)Nc2ccccc2)[C@H](C)CN([C@@H](C)CO)C(=O)c2cc(NS(=O)(=O)c3cccs3)ccc2O1`, “inactive”; with `CCNC(=O)N1CCCC[C@@H]1CO`, “inactive”.
The entry for `Cc1nc2[nH]c(C)c(CCC(=O)O)c(=O)n2n1` is “inactive”; for `CCOP(=O)(CC(=O)O[C@H]1[C@H](OC(=O)Nc2ccccc2-c2ccccc2)[C@H](OC(=O)Nc2ccccc2-c2ccccc2)[C@@H](OC)O[C@@H]1COC(=O)NCCCCCC(=O)NO)OCC` it is “active”.
In the case of `C[C@@H]1CN([C@H](C)CO)C(=O)Cc2cc(NC(=O)Nc3ccc(C(F)(F)F)cc3)ccc2O[C@H]1CN(C)C(=O)Nc1ccc(C(F)(F)F)cc1`, the cytotoxicity call is “inactive”.
As for `O=C1C=C(O)C(=O)c2ccccc21`, the cytotoxicity call is “inactive”.
The entry for `Cc1ccc(S(=O)(=O)N(C)C[C@@H]2Oc3c(NS(=O)(=O)c4ccccc4)cccc3C(=O)N([C@H](C)CO)C[C@@H]2C)cc1` is “inactive”.
For `Nc1nnc(C(=O)N2CCCCC2)[nH]1`, the cytotoxicity call was “inactive”.
With `COC(=O)C1=CC(CCCO)=C[C@@H](c2ccc(CN3CCCC3)cc2)N(Cc2sc3ccccc3c2Cl)C=C1C(=O)OC` the entry was “inactive”; with `C[C@@H]1CN([C@@H](C)CO)C(=O)Cc2cc(NC(=O)Nc3ccc(F)cc3)ccc2O[C@@H]1CN(C)S(=O)(=O)c1cn(C)cn1`, “inactive”.
For the compound `COc1ccc(CN(C)C[C@H]2OCCCC[C@@H](C)Oc3ccc(NC(=O)Cc4ccccc4)cc3C(=O)N([C@H](C)CO)C[C@H]2C)cc1`, the cytotoxicity call was “inactive”.
On to `COc1ccc([Si](C)(C)[C@@H]2[C@@H](CCO)O[C@]3(C(=O)N(Cc4ccc(N(C=O)c5ccccc5)cc4)c4ccccc43)[C@H]2C)cc1`, for which the cytotoxicity call is “active”.
For `Cc1noc(N)c1C(=O)O`, the cytotoxicity call is “inactive”.
The entry for `Cc1ccc(S(=O)(=O)Nc2ccc3c(c2)C(=O)N([C@H](C)CO)C[C@H](C)[C@@H](CN(C)S(=O)(=O)c2ccc(C)cc2)OCCCC[C@@H](C)O3)cc1` is “inactive”.
`O=C(C[C@@H]1C[C@H]2c3cc(NC(=O)c4ccc5c(c4)OCO5)ccc3O[C@H]2[C@@H](CO)O1)NCc1ccc(Oc2ccccc2)cc1`: the cytotoxicity call is “inactive”.
With `O=C(C[C@H]1CC[C@@H]2[C@H](COC[C@H](O)CN2C(=O)Nc2ccc(Cl)c(Cl)c2)O1)NCc1ccc(Cl)c(Cl)c1` the entry was “active”.
With `C[C@H](CO)N1C[C@H](C)[C@@H](CN(C)Cc2ccc(Oc3ccccc3)cc2)Oc2ccc(NC(=O)CCC(F)(F)F)cc2CC1=O`, the cytotoxicity call is “active”.
